Publication PMC7862700, “An all-to-all approach to the identification of sequence-specific readers for epigenetic DNA modifications on cytosine”

Experiments:
Assay in all cases: DAPPL (digital affinity profiling via proximity ligation, sequencing); 10 mM Tris-HCl pH 7.5, 50 mM NaCl, 1 mM DTT, 4% glycerol, room temperature, 30 min; GST-TFs on glutathione beads, 16-mer random dsDNA library, 0.1% formaldehyde crosslink after washing; high values mean tight binding
[1] = target: T1, FEV (Homo sapiens, UniProt Q99581 1-238); details: protein: recombinant; tags: N-terminal GST; dsDNA, one strand shown
T1 sequence: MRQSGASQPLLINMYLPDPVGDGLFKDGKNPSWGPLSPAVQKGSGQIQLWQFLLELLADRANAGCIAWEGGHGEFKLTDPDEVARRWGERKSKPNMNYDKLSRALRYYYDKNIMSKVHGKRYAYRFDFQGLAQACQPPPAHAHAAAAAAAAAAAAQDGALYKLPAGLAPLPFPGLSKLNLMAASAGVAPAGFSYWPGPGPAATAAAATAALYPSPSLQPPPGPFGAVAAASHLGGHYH
Outline: (§1)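 Human transcription factors fused to GST were expressed in yeast, captured on glutathione beads, given DNA barcodes and pooled with a GST-only negative control. Pools were incubated with 200 nmole of a 16-mer random double-stranded DNA library in Tris/NaCl/DTT/glycerol buffer at room temperature for 30 min. They were then washed, crosslinked with 0.1% formaldehyde, proximity-ligated (BsaI/T4 ligase, 1 h, 37 °C), PCR-amplified and sequenced on an Illumina NextSeq500. Binding signal is each 6-mer's read frequency for a factor divided by its frequency for the GST control.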

[2] = target: ETV5 (Homo sapiens, UniProt P41161 1-510); details: protein: recombinant; tags: N-terminal GST; dsDNA, one strand shown
Outline: as §1

[3] = target: HSF1 (Homo sapiens, UniProt Q00613 1-529); details: protein: recombinant; tags: N-terminal GST; chain copies: 3; dsDNA, one strand shown
Outline: as §1

[4] = target: T2, SPIC (Homo sapiens, UniProt Q8N5J4 1-248); details: protein: recombinant; tags: N-terminal GST; dsDNA, one strand shown
T2 sequence: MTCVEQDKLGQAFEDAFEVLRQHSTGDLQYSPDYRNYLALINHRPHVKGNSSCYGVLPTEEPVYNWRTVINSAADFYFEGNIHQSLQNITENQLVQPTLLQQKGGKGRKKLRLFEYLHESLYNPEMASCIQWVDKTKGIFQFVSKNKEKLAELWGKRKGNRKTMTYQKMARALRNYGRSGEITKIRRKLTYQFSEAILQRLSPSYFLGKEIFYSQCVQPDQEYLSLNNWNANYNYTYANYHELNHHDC
Outline: as §1

[5] = target: ELF4 (Homo sapiens, UniProt Q99607 1-663); details: protein: recombinant; tags: N-terminal GST; dsDNA, one strand shown
Outline: as §1

[6] = target: T3, ELK4 (Homo sapiens, UniProt P28324-2 1-405); details: protein: recombinant; tags: N-terminal GST; dsDNA, one strand shown
T3 sequence: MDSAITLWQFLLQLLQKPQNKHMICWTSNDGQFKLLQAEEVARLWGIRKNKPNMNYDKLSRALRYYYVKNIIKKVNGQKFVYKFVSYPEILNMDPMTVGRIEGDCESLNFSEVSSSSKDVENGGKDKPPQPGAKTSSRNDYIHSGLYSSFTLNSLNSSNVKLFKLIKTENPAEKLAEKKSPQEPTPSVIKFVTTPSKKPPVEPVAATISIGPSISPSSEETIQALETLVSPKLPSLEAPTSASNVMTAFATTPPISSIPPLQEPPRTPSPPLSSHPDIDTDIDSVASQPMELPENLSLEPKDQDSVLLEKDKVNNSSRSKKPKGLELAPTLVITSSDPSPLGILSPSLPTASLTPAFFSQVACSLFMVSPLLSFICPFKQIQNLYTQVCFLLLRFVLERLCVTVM
Outline: as §1

[7] = target: T4, ETV2 (Homo sapiens, UniProt O00321 1-342); details: protein: recombinant; tags: N-terminal GST; dsDNA, one strand shown
T4 sequence: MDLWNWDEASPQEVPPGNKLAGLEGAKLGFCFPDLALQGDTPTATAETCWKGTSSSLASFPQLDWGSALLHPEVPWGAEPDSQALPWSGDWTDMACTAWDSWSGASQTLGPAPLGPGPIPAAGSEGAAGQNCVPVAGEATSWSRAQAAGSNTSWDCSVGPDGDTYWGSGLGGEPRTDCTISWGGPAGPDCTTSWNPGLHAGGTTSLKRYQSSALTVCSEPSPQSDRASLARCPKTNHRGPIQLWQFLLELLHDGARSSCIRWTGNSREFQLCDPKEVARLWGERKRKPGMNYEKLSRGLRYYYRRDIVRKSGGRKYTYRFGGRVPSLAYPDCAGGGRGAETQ
Outline: as §1

[8] = target: T5, ELF3 (Homo sapiens, UniProt P78545 1-371); details: protein: recombinant; tags: N-terminal GST; dsDNA, one strand shown
T5 sequence: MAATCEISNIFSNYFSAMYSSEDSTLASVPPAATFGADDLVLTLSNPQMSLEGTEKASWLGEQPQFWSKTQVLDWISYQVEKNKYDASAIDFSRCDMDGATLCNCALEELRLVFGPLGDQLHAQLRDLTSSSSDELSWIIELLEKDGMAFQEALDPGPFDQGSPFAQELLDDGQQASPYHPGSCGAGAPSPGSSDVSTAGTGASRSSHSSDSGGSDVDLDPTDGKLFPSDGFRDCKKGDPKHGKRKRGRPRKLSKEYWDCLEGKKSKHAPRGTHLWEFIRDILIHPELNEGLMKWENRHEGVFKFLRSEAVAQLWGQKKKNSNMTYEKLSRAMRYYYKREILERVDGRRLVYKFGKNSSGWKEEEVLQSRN
Outline: as §1

[9] = target: CRX (Homo sapiens, UniProt O43186 1-299); details: protein: recombinant; tags: N-terminal GST; dsDNA, one strand shown
Outline: as §1

[10] = target: ETV1 (Homo sapiens, UniProt P50549 1-477); details: protein: recombinant; tags: N-terminal GST; dsDNA, one strand shown
Outline: as §1

HSF1, sequence (Q00613 whole entry): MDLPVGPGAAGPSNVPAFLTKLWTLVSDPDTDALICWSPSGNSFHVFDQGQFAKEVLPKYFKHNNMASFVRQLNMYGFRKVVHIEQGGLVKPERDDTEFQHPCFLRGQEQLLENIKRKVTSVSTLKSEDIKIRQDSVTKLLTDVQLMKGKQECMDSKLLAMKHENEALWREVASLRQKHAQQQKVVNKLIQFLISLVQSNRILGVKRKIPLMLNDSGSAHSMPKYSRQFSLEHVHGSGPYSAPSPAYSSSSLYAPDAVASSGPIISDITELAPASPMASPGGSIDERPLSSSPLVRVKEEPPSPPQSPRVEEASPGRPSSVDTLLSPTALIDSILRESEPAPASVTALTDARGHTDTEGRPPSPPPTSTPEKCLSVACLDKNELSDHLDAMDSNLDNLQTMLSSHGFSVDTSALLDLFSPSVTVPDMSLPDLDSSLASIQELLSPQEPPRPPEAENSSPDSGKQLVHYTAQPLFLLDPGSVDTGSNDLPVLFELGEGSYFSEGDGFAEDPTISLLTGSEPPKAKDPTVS
ETV5, sequence (P41161 whole entry): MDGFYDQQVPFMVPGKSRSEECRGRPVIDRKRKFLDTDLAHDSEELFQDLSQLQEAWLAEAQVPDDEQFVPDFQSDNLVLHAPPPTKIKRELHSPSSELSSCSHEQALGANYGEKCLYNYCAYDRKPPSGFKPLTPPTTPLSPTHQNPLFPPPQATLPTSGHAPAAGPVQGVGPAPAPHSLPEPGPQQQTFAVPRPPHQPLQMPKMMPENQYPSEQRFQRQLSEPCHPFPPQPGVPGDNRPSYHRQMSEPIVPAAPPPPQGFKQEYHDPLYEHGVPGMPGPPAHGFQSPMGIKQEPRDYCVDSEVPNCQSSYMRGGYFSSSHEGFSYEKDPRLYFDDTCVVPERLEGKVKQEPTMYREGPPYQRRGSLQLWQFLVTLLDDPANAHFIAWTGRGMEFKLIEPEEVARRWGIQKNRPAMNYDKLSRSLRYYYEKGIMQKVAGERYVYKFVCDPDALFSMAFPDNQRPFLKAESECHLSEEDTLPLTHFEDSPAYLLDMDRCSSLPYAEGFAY
CRX, sequence (O43186 whole entry): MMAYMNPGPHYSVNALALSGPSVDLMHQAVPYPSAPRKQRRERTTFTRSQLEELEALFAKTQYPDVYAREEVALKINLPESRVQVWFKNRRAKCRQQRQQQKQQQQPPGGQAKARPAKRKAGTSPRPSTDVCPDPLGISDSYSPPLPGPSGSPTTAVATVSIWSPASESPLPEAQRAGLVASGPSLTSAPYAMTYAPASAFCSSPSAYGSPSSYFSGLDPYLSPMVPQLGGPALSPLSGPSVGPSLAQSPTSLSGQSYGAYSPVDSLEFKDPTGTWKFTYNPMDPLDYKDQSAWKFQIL
ETV1, sequence (P50549 whole entry): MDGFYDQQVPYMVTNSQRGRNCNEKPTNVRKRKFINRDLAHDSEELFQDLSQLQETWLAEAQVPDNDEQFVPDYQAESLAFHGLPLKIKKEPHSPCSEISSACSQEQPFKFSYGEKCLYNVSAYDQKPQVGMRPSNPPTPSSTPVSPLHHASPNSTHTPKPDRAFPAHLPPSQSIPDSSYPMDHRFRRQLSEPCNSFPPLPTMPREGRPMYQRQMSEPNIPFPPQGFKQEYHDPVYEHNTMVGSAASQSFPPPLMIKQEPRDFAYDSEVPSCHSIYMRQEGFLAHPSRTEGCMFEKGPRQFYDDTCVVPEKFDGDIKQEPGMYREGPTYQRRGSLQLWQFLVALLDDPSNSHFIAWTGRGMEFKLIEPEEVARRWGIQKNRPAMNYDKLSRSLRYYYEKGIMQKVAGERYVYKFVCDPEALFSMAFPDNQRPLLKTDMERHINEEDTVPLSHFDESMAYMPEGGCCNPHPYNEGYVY
ELF4, sequence (Q99607 whole entry): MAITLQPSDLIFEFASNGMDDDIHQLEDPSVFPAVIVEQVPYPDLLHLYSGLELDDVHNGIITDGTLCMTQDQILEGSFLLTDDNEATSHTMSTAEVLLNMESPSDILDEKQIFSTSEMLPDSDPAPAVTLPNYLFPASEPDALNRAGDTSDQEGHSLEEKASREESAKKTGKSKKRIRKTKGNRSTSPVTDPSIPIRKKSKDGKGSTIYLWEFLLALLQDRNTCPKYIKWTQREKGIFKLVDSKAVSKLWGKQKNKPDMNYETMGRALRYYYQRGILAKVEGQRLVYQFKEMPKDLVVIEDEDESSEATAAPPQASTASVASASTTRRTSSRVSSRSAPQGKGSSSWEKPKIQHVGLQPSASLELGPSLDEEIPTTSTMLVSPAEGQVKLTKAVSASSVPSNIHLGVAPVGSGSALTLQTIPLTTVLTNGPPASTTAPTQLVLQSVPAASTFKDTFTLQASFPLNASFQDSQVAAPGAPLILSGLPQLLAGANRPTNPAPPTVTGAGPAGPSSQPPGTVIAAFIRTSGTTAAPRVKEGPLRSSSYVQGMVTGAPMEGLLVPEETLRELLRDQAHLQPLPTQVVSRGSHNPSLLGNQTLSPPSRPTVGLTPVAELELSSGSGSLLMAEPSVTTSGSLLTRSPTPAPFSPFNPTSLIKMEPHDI

In the case of ATGGAT, the binding signal [1] is reported as 1.04 fold enrichment (6-mer frequency, TF over GST control), the binding signal [2] is reported as 1.07 fold enrichment (6-mer frequency, TF over GST control) and the binding signal [3] is reported as 1.26 fold enrichment (6-mer frequency, TF over GST control). The binding signal [4] was 1.21 fold enrichment (6-mer frequency, TF over GST control), the binding signal [5] was 1.11 fold enrichment (6-mer frequency, TF over GST control) and the binding signal [6] was 1.14 fold enrichment (6-mer frequency, TF over GST control). For the same sequence, the binding signal [7] was 1.06 fold enrichment (6-mer frequency, TF over GST control), the binding signal [8] was 1.09 fold enrichment (6-mer frequency, TF over GST control) and the binding signal [9] was 1.6 fold enrichment (6-mer frequency, TF over GST control). For the same sequence, the binding signal [10] was 1.06 fold enrichment (6-mer frequency, TF over GST control).
